# Assay outcomes: PubChem BioAssay, National Center for Advancing Translational Sciences (NCATS)
# In the library only some 21% were active in any assay of this set; here they are far more common.
# DRD3 agonist: activates the human D3 dopamine receptor | P35462 | D3R DiscoveRx beta-arrestin cells, luminescence, 90 min | max activation, % | 410,000 compounds, 0.58% hits; in the data active = max activation above about 30%
# Target sequence (P35462 whole entry, looked up): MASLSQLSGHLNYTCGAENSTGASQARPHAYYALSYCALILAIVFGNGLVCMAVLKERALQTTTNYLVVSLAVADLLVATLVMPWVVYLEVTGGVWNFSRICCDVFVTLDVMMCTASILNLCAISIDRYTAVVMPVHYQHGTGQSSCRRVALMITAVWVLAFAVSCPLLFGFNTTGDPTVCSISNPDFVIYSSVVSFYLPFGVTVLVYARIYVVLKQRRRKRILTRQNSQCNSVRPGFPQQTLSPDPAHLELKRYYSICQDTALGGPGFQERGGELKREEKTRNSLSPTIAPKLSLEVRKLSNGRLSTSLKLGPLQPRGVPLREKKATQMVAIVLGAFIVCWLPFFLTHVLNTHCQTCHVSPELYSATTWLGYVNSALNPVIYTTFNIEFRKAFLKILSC
#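 Agonist mode: compounds and dopamine controls were applied to plated cells for 90 min at 37 degrees C after an overnight attachment at 1500 cells/well. Luminescent read-out followed 30 - 60 minutes at room temperature with DiscoveRx detection reagent.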
# DT40 TDP1 CPT: DT40-hTDP1 cell growth loss with CPT. 420,000 compounds, 12% hits. Potency, µM (series often up to 46.2 µM), hits mostly inhibitors. chicken DT40 Tdp1-/-;hTDP1 cells + 20 nM CPT, ATP luminescence, 48 h; note: nearly all actives have a fitted effect of over 55% in size
#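 Chicken DT40 Tdp1-/- cells complemented with human TDP1, 400 cells/well, exposed to compounds plus 20 nM camptothecin for at least 48 h at 37 C; viability read as ATP content by CellTiter-Glo luminescence.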
# D3 antag: blocks the human D3 dopamine receptor; D3R cells, DiscoveRx beta-arrestin luminescence, antagonist mode; stronger effect = lower value; max response, negative = inhibition, %; P35462; 360,000 compounds, 2.5% hits; AID 652054; in the data active = max response below about -50%; inconclusive = no clear call, values can overlap the other calls
#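 Cells expressing the human receptor were seeded at 1500 cells/well, incubated overnight at 37 degrees C in 5% CO2, then exposed to library compounds with dopamine controls for 90 minutes at 37 degrees C before luminescent detection.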
# DT40 TDP1 no CPT: qHTS for Inhibitors of human tyrosyl-DNA phosphodiesterase 1 (TDP1): qHTS in cells in absence of CPT; DT40 Tdp1-/- hTDP1 cells, no CPT, ATP luminescence, 48 h; Potency, µM (series often up to 46.2 µM), hits mostly inhibitors; 420,000 compounds, 15% hits; note: nearly all actives have a fitted effect of over 55% in size
#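 DT40 Tdp1-/-;hTDP1 cells, no CPT (DMSO vehicle only), 400 cells/well; compounds pin-transferred; ≥48 hr, 37 °C; CellTiter-Glo 30 min RT dark, luminescence read.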
# IL-1B inflam inh: blocks inflammasome-driven IL-1 beta release; activity change, % at 57.5 µM; AID 743279; 360,000 compounds, 4.7% hits; THP-1 LPS/ATP IL-1B secretion, AlphaLISA, 16 h; stronger effect = lower value; in the data active = activity change below about -50%; inconclusive = mostly about -30% to -49%
#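 THP-1 cells pretreated 1 hr with compounds (up to 57.5 uM final), then stimulated with LPS (250 ng/mL final) plus ATP (1.25 mM final); secreted IL-1B measured by AlphaLISA after 16 hr, decreased signal indicating inhibition.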
# ClpP mod: qHTS Assay for Activators of ClpP | purified B. subtilis ClpP, FRET peptide cleavage, 20 min | Potency, µM (doses to about 57.5 µM) | 340,000 compounds, 1.9% hits; active = well fitted falling curve with a large enough effect; inconclusive = small, poorly fitted or top-dose-only effect; inactive = no such curve, though single readings can be large or run the other way; note: the source files actives as falling curves though it sought activators and does not explain the sign; nearly all actives have a fitted effect of over 65% in size
# Target sequence (P80244 whole entry, looked up): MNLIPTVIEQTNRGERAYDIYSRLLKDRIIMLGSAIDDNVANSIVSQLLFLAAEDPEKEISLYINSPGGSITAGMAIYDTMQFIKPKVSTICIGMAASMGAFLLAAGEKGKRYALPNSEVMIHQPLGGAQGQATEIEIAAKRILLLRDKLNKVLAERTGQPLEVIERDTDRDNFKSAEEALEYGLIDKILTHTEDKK
#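 Buffer: 100 mM Tris/HCl pH8, 100 mM KCl, 0.05% low protease BSA, 2.5% glycerol, 0.01% Tween-20. ClpP 10 microg/mL final; 20 min RT; delta FRET normalized to ADEP and DMSO controls.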
# Hits are given with their value; 0 = inactive; ? = inconclusive; - = not tested or not shown. Unless noted, calls come from the whole dose curve; as a rule, active = well fitted inhibition curve with a large enough effect; inconclusive = small, poorly fitted or top-dose-only effect; inactive = flat fitted curve, though single readings scatter.
SMILES,DRD3 agonist,DT40 TDP1 CPT,D3 antag,DT40 TDP1 no CPT,IL-1B inflam inh,ClpP mod
CCOC(=O)c1cn(Cc2ccccc2)c(C(=O)OC(C)(C)C)c1O,0,23.1µM,?,0,0,0
COc1cccc(NC(=O)Cn2c(=O)n(Cc3ccc4c(c3)OCO4)c(=O)c3oc4ccccc4c32)c1,0,0,-,0,-,?
Clc1ccc(-c2csc(-c3cccnc3)n2)s1,0,0,0,0,0,0
CC(=O)N1N=C(c2ccco2)CC1c1ccc(Cl)o1 (stereo not drawn),0,0,0,0,0,0
CCC(=O)N1c2ccc(S(=O)(=O)NCc3cccc(OC)c3)cc2CC1C (stereo not drawn),0,?,-,?,-,0
CCN(CC)S(=O)(=O)c1ccc(Cl)c(NC(=S)NC(=O)C2CCCC2)c1,0,23µM,?,18µM,?,0
NS(=O)(=O)c1ccc(NC(=S)NCc2ccc(Cl)cc2)cc1,0,?,0,?,0,0
Cc1ccc(C)c(NC(=O)COc2coc(CN3CCc4ccccc43)cc2=O)c1,0,0,0,12µM,0,0
COc1cccc(C(=O)NCCSc2c(C)[nH]c3ccccc23)c1OC,0,?,0,?,0,0
Cc1cc(C)c(S(=O)(=O)N(C)c2ccccc2)c(C)c1,0,?,0,0,?,0
CC1CCN(C(=O)CN2C(=O)C(C)(C)Oc3ccc(C(=O)NC(C)C)cc32)CC1,0,0,0,0,0,-
O=C(CSc1cccc[n+]1[O-])c1cccs1,0,?,0,4.1µM,0,0
Cc1ccc(C)c2[nH]c(=O)c(C(c3nnnn3C3CCCC3)N3CCOCC3)cc12 (stereo not drawn),0,0,0,0,0,25µM
O=C1C(Cl)=C(NCc2ccco2)C(=O)c2ccccc21,0,11.6µM,0,8.2µM,-95.2,0
Cc1ccc(C(C)C)c(OCC(=O)N2CCC(c3nc4ccccc4o3)CC2)c1,0,?,-,15µM,-,0
Cc1n[nH]c(C)c1C(=O)CC1(O)C(=O)N(CCc2ccccc2)c2ccc(Cl)cc21 (stereo not drawn),0,?,0,23.1µM,0,0
O=C(Nc1ccc(CN2CCOCC2)cc1)c1ccccc1F,0,0,0,0,0,0
CCN(CC)c1ccc(/C=N/Nc2nc(C)cc(C)n2)cc1,0,23µM,0,18µM,0,-
FC(F)(F)c1cccc(N2CCN(C(=S)NC3CCCCC3)CC2)c1,0,?,0,23µM,0,0
CCOC(=O)/C(=N\Nc1ccccc1Cl)N1CCN(Cc2ccccc2)CC1,0,?,0,?,0,0
O=C1NC2(CCCCCC2)C(=O)N1Cc1ccc(F)cc1Cl,0,0,0,0,0,-
C=C(Br)COC(c1ccco1)[C@H](Cc1ccccc1)NC(=O)OC(C)(C)C (stereo partly drawn),-,?,-,11.2µM,-,0
COc1ccc(NC(=O)C(C)N(C)Cc2ccc3ccccc3c2)cc1 (stereo not drawn),0,?,0,13µM,?,-
NS(=O)(=O)c1ccc(CCNC(=O)Cc2ccc(S(=O)(=O)N3CCOCC3)s2)cc1,0,0,0,0,0,0
COc1ccccc1-n1c2nc3ccccc3nc2c2c(=O)n(-c3cc(C)cc(C)c3)cnc21,0,3.66µM,0,?,-94.6,-
SMILES,DRD3 agonist,DT40 TDP1 CPT,D3 antag,DT40 TDP1 no CPT,IL-1B inflam inh,ClpP mod
COc1ccccc1CNC(=O)c1cnc2sc(N3CCCCCC3)nn2c1=O,0,16µM,-,21µM,-,14µM
CC(=O)OC[C@@H]1CN(Cc2ccccc2)C[C@H](n2cnc3c(Nc4ccccc4)ncnc32)O1,0,?,0,?,0,0
COCCCn1c(=N)c(C(=O)NCc2ccc3c(c2)OCO3)cc2c(=O)n3cccc(C)c3nc21,0,0,0,0,0,0
CSC1=C(C#N)C(=O)NC(c2ccccc2O)S1 (stereo not drawn),0,0,0,0,0,0
CC1CCC(NC(=O)c2cc(C3CC3)nn2-c2ccccc2)CC1 (stereo not drawn),0,?,0,?,?,0
COCC(=O)Nc1cc(C(=O)N2CCN(c3ccccc3)C(=O)C2)cc2nc(-c3ccccc3)n(C)c12,-,0,-,0,-,-
CC(=O)N1CC(C)Sc2ccc(S(=O)(=O)NCCc3cccc(C)c3)cc21 (stereo not drawn),0,?,0,15µM,0,0
COc1ccccc1C(=O)N/C(=C/c1ccc(Br)cc1)C(=O)N1CCCC1,0,26µM,0,21µM,0,-
COC(=O)CSC1=C(C#N)C(=O)NC(c2ccccc2)S1 (stereo not drawn),0,2.6µM,-74,2.1µM,?,0
c1cc(OCCCN2CCCCC2)ccc1CN1CCCCC1,0,0,0,0,0,-
O=C(NCCc1csc(-c2ccc(C(F)(F)F)cc2)n1)c1cccs1,0,?,0,18µM,0,0
COc1ccc(C)cc1N/C(N)=N/c1nc(C)cc(C)n1,0,21µM,0,16µM,-98,0
O=C1C=CC(=Nc2ccc3c(c2)Cc2ccccc2-3)O1,0,0,0,0,0,-
O=C(C[n+]1cccc2ccccc21)c1ccc(F)cc1,-,0,-,0,-,0
CCn1c(=O)cc(SCC(=O)N2CCN(c3ccccc3OC)CC2)c2ccccc21,0,18µM,0,?,0,0
Cc1ccc(NC(=O)c2ccc(Cl)c(S(=O)(=O)N3CCCC3)c2)nc1,0,0,0,0,0,0
C=CCN(C(=O)CNC(=O)c1cccs1)C(C(=O)NC(C)(C)C)c1ccccc1 (stereo not drawn),0,0,0,0,0,0
COc1cccc(CNC(=O)CN(c2ccc(C(C)C)cc2)S(=O)(=O)c2c(C)n[nH]c2C)c1,0,16.4µM,-,23.1µM,-,0
O=c1n(Cc2ccccc2)c2cc(Cl)cnc2n1Cc1ccccc1,0,?,0,?,?,28µM
COc1cccc(NC(=O)CCN2CCN(CCO)CC2)c1,0,0,-,0,-,0
COc1ccc([C@H]2[C@@H]3C=CCC[C@@]3(C)C(=O)N2Cc2ccccc2)cc1Cl,0,?,-55,21µM,0,0
Cc1cccc(NS(=O)(=O)c2ccc3c(c2)Cc2cc(S(=O)(=O)Nc4cccc(C)c4C)ccc2-3)c1C,0,6.5µM,0,5.2µM,0,0
O=C(/C=C/c1ccccc1Cl)Nc1nc(-c2cccs2)ns1,0,?,-,?,-,0
Cc1c2cnn(CC(=O)N3CCN(c4ccc(F)cc4)CC3)c(=O)c2c(C)n1Cc1ccc(F)cc1,0,23µM,-,7.3µM,-,0
COc1ccc(-c2nnc(N3CCOCC3)c3ccccc23)cc1,0,0,0,0,-,0
